Columns and labels:
Experiment in all cases: log2 ratio of Biotin-Ahx-Ub-VS probe labelling (fragment/DMSO); higher = less target engagement (more negative = stronger competition), active = hit call of the paper (q ≤ 0.05, log2 ratio ≤ -1)
Conditions in all cases: compound concentration: 200 uM; treatment time: 3 h
USP34 = USP34 (UniProt Q70CQ2)
Outline: (§1)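 Labelling with Biotin-Ahx-Ub-VS (0.5 µM final, 1 h) followed a 3 h triplicate treatment of HEK293T lysate (495 µg per sample, Tris/CHAPS/IGEPAL buffer with protease inhibitors) with fragment at 200 µM or vehicle. Labelled DUBs were NeutrAvidin-enriched, digested with LysC and trypsin, and run by diaPASEF LC-MS/MS. The values, average log2 fragment/vehicle ratios by unpaired t-test, come from global-median-normalised Spectronaut label-free quantities. Proteins with ≥2 unique peptides were used.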

USP36 = target: T1, USP36 (UniProt Q9P275)
T1 sequence (whole entry): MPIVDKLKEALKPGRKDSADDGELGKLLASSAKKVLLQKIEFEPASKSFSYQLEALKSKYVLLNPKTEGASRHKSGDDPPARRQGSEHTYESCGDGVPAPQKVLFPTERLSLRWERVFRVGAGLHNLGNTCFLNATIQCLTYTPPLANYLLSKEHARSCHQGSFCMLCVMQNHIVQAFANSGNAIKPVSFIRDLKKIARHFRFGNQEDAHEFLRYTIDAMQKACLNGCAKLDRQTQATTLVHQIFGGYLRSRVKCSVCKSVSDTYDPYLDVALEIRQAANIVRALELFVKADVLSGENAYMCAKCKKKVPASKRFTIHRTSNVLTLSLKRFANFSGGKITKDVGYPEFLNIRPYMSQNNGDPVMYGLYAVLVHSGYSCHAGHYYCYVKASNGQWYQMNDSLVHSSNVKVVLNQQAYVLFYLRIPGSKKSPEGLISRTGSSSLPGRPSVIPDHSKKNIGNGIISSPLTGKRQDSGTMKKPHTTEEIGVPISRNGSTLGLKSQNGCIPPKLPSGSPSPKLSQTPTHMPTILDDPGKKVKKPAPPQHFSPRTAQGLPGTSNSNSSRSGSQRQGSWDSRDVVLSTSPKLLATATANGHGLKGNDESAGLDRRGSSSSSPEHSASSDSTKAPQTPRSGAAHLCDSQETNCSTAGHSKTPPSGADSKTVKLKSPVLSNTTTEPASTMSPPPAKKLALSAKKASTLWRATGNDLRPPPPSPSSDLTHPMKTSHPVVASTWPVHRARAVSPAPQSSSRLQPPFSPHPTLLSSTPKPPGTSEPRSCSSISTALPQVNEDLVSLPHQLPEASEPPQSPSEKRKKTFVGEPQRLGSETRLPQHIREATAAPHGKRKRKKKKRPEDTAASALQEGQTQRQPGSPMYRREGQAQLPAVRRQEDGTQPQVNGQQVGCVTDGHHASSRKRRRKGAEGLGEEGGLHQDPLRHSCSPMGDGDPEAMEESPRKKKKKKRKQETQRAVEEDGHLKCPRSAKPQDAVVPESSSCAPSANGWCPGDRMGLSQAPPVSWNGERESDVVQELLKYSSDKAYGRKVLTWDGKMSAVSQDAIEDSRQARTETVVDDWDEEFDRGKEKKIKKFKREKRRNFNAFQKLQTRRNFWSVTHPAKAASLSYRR
Outline: as §1

USP38 = target: T2, USP38 (UniProt Q8NB14)
T2 sequence (whole entry): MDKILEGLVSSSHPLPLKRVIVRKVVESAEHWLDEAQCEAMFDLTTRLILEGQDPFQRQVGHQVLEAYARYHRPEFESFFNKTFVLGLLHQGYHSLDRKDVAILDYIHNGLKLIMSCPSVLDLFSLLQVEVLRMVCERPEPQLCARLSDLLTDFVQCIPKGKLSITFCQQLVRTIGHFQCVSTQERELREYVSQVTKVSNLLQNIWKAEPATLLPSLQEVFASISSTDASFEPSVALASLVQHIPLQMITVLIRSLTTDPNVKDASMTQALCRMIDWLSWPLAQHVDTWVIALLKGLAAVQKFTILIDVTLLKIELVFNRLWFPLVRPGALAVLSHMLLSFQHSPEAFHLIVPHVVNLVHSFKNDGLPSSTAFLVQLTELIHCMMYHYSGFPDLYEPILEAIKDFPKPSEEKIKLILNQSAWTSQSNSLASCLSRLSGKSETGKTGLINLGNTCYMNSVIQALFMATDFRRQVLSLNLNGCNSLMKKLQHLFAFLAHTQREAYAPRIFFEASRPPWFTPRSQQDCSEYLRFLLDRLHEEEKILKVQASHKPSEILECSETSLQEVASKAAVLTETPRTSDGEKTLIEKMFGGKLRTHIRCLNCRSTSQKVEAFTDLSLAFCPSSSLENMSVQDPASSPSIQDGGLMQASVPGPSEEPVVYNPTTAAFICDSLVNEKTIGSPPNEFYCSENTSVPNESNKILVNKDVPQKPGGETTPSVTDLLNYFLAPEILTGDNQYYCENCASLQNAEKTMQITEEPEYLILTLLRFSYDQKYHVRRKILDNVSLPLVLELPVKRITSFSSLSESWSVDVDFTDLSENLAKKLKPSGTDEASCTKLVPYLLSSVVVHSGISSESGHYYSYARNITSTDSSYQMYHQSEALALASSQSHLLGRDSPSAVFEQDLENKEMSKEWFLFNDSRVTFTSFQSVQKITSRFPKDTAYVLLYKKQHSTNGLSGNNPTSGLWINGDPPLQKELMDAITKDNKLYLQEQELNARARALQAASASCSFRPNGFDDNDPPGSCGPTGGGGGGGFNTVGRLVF
Outline: as §1

USP39 = target: T3, USP39 (UniProt Q53GS9)
T3 sequence (whole entry): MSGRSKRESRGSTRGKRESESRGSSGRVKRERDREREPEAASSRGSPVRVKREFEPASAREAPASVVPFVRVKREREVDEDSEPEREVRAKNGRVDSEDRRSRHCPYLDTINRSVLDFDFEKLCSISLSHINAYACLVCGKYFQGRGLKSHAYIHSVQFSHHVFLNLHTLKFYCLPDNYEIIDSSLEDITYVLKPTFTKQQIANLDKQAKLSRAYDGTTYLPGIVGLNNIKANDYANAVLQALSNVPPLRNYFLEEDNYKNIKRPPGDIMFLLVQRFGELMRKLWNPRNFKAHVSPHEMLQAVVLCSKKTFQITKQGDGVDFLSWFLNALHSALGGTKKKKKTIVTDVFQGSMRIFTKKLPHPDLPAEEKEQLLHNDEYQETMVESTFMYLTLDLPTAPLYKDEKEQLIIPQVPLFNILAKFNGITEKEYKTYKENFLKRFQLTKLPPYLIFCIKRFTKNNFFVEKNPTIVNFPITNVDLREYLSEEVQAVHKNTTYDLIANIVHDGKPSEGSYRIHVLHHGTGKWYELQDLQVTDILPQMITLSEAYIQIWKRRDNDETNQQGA
Outline: as §1

USP4 = target: T4, USP4 (UniProt Q13107)
T4 sequence (whole entry): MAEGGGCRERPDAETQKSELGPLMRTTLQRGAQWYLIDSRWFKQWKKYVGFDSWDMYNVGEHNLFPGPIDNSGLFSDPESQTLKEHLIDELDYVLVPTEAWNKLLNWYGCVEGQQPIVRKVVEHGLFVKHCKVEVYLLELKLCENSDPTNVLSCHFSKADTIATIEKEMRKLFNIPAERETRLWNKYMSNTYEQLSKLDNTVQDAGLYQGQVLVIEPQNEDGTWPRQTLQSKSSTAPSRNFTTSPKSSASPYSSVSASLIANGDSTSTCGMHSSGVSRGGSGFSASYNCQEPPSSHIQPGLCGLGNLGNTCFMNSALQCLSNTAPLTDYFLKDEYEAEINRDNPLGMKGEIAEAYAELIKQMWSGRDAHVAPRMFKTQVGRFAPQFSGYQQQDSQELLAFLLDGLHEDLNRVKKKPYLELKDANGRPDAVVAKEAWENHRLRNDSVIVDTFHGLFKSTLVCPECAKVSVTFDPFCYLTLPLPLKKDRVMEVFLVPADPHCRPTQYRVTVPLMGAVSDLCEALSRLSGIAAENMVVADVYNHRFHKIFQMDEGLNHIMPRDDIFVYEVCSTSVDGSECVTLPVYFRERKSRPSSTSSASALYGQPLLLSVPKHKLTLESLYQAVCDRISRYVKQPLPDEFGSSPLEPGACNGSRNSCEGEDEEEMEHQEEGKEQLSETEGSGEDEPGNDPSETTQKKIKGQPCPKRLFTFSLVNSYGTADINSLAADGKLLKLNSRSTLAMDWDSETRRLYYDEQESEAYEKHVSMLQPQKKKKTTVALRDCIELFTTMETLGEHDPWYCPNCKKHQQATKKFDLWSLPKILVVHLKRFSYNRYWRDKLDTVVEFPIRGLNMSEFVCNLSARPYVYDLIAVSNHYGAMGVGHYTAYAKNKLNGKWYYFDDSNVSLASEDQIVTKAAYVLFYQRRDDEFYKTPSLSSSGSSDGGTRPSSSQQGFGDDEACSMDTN
Outline: as §1

Measured: log2 ratio of Biotin-Ahx-Ub-VS probe labelling

Chain of USP34 (Q70CQ2 whole entry, the tested form may be a part): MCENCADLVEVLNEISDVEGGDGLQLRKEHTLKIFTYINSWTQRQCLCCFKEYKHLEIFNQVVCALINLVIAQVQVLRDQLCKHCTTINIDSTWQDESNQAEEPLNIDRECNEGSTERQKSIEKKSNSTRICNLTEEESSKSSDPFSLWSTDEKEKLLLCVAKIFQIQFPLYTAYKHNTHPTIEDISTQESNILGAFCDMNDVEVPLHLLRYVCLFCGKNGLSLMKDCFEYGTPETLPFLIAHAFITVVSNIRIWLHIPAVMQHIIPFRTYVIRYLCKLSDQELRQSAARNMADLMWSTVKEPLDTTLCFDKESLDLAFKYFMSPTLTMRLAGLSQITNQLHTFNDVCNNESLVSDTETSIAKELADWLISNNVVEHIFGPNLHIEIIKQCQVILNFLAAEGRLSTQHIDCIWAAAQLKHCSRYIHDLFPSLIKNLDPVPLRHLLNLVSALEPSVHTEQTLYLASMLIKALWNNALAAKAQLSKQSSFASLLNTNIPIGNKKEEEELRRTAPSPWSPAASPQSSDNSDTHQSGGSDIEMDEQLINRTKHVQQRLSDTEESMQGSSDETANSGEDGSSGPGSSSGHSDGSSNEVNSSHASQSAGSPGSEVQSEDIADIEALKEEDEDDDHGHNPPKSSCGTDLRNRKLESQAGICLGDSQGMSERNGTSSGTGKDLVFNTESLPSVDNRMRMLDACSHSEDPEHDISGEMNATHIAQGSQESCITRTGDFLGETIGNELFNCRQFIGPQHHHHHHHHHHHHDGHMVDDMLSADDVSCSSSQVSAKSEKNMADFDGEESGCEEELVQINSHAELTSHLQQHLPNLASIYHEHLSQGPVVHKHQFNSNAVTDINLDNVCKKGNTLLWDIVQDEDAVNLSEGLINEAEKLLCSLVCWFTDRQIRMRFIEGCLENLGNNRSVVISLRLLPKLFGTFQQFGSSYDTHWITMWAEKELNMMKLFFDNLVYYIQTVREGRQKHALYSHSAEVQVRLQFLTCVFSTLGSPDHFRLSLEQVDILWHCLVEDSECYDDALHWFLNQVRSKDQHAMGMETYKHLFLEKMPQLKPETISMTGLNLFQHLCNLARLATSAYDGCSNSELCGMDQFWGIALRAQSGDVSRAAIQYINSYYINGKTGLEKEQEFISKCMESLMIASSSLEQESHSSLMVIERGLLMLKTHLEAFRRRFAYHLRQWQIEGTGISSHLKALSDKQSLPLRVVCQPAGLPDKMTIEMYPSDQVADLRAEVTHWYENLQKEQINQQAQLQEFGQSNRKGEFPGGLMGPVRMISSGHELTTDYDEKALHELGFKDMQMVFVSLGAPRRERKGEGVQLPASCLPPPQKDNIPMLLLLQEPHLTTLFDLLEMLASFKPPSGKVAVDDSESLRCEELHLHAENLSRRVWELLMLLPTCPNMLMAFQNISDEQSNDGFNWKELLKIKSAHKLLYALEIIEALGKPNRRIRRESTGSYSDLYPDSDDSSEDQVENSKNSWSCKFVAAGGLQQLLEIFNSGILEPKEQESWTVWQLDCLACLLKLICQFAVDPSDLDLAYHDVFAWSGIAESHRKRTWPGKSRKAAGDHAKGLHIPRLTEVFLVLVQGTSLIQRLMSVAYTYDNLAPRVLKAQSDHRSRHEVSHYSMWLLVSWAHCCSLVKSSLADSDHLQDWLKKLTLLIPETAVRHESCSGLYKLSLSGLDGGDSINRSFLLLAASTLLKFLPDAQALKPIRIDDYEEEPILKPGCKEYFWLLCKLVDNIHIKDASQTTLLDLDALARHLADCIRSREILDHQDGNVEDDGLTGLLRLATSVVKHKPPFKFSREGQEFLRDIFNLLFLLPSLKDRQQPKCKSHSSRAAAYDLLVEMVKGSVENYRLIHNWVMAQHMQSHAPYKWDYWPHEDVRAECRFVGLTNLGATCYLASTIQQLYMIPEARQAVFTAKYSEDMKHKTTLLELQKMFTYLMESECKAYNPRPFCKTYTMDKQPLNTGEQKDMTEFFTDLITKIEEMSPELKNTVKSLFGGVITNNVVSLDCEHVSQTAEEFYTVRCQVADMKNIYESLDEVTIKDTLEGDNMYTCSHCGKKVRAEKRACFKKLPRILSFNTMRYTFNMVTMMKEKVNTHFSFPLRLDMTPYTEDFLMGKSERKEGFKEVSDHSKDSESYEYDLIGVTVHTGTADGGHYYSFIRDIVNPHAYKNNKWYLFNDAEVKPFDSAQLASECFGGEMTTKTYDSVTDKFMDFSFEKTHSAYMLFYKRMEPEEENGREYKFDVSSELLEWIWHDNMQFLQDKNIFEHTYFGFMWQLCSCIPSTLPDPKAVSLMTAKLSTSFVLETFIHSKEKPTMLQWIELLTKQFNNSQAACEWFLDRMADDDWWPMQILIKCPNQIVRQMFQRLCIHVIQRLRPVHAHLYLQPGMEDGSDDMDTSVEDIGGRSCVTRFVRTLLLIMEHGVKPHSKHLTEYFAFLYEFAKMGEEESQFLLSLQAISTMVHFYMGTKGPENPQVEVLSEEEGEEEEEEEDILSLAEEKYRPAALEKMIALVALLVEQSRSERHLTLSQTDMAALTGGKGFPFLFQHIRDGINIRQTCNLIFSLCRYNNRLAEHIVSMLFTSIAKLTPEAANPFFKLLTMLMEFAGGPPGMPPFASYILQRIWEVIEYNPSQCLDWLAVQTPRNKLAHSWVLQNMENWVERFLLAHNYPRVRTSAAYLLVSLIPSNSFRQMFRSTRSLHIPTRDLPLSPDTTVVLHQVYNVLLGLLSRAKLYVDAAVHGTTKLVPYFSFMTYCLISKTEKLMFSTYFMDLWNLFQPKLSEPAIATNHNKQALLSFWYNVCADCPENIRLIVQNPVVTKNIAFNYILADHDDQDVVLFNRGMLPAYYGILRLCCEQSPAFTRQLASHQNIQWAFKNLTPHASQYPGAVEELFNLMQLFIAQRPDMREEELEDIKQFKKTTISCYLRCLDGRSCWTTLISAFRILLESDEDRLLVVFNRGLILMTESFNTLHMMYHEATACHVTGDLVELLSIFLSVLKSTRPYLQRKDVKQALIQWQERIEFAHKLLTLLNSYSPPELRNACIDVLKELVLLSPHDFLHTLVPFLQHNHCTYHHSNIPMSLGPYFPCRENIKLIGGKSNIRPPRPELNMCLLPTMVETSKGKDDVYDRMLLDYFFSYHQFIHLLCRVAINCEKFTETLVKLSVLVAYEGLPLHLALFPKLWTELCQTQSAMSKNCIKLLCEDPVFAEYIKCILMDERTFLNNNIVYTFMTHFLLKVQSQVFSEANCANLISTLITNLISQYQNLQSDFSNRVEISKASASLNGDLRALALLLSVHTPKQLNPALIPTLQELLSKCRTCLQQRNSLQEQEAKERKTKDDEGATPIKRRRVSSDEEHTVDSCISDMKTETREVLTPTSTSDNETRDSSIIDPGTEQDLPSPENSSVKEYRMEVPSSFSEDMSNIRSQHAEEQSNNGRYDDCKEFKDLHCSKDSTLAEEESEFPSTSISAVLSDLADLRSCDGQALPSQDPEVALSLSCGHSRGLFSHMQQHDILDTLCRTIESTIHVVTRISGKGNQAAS

CNC(=O)C1CCN(C(=O)CCl)CC1
inactive: USP34 -0.0658 | USP36 -0.083 | USP38 0.119 | USP39 0.229 | USP4 -0.146

— the supplement of paper PMC11732987, “Enantioselective OTUD7B fragment discovery through chemoproteomics screening and high-throughput optimisation” (Communications Chemistry, 2025)
